KB-V1 MDR tox: qHTS assay for MDR1-selective chemotherapeutics: Primary screen using the drug-selected MDR subline cells KB-V1. KB-V1 MDR cells viability, CellTiter-Glo, 72 h. Potency, µM (highest dose often 46.1 µM), actives largely listed as cytotoxic. 400,000 compounds, 3.4% hits. AID 1347076, 2019; further: on the % scale 0 is the no-effect control and ±100 the full control effect; nearly all actives have a fitted effect of over 60% in size
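qHTS viability screen in drug-selected KB-V1 MDR cells: 72 h compound treatment at 37 degrees C, ATP luminescence end point.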
SW480 rerep: A quantitative high throughput screen for small molecules that induce DNA re-replication in SW480 colon adenocarcinoma cells; 340,000 compounds, 1.8% hits; Potency, µM (titrated, usually from 46.1 µM), inactives show at the top dose re-replication activation, hits mostly activators; SW480 DNA re-replication, Hoechst DNA content imaging, 48 h; further: % of control where 0% means no effect; nearly all actives have a fitted effect of over 55% in size
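Cells (250 per well) received 23 nL compound or DMSO by pin tool and were kept 48 hr at 37 C, 5% CO2. Nuclei were then stained with Hoechst for 40 min and scanned for DNA content.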
RORgamma inh: qHTS for inhibitors of ROR gamma transcriptional activity; 310,000 compounds, 5.4% hits; AID 2551, 2010; Drosophila S2 Gal4-RORgamma UAS-luciferase reporter, 20 h; Potency, µM (series often up to 53.6 µM), without a hit: top-dose activity change, negative = inhibition, usual class: inhibitors; Nuclear receptor ROR-gamma (Mus musculus), P51450; further: on the % scale 0 is the no-effect control and ±100 the full control effect; nearly all actives have a fitted effect of over 60% in size
Target sequence (P51450 whole entry, looked up, the tested form may be a part): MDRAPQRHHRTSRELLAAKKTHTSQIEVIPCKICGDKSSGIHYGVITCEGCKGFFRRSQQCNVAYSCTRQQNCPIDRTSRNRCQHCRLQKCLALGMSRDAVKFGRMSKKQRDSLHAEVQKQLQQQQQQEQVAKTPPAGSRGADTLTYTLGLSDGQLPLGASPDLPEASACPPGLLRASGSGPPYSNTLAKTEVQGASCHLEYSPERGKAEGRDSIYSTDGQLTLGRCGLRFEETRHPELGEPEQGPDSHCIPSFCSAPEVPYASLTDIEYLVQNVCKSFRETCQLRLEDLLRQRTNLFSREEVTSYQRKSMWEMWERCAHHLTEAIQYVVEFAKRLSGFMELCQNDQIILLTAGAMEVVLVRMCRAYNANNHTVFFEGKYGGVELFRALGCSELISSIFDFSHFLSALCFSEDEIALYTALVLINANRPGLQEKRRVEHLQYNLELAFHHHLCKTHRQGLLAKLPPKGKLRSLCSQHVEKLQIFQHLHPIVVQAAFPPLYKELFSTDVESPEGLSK
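Using a luciferase readout, inhibitors were identified by reduced reporter activity in Drosophila cells coexpressing a copper-inducible Gal4–ROR gamma fusion and UAS-driven Photinus luciferase, incubated 20 hr after 700 uM copper sulfate.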
KB-3-1 cytotox: qHTS assay for MDR1-selective chemotherapeutics: Primary screen using the parental adenocarcinoma cell KB-3-1. AID 1347075, 2019. Potency, µM (top dose mostly 46.1 µM), hits mostly cytotoxic. KB-3-1 viability, CellTiter-Glo ATP luminescence, 72 h. 400,000 compounds, 1.4% hits; further: on the % scale 0 is the no-effect control and ±100 the full control effect; nearly all actives have a fitted effect of over 60% in size
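KB-3-1 cells, DMEM (no phenol red) + 10% FBS; compound by pin transfer, 72 h, 37 °C. Readout: CellTiter-Glo luminescence after 10 min. Data normalized, curve-fitted.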
MCF10A rereplic: A quantitative high throughput screen for small molecules that induce DNA re-replication in MCF 10a normal breast cells | MCF 10A DNA re-replication, Hoechst nuclear intensity, 48 h | Potency, µM (series often up to 46.1 µM), without a hit: top-dose activity, positive = re-replication, most hits filed as activators | 350,000 compounds, 2.9% hits | AID 624296, 2012; further: % of control where 0% means no effect; nearly all actives have a fitted effect of over 50% in size
Gal4-VP16 FLuc: VP16 counterscreen qHTS for inhibitors of ROR gamma transcriptional activity | Potency, µM (titrated, usually from 53.6 µM), inactives show at the top dose activity, negative = inhibition, most hits filed as inhibitors | AID 2546, 2010 | Drosophila S2 Gal4-VP16 UAS-luciferase, luminescence, 20 h | 310,000 compounds, 3.5% hits;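 further: Gal4-VP16 expression switched on by copper sulfate through the metallothionein promoter; on the % scale 0 is the no-effect control and ±100 the full control effect; nearly all actives have a fitted effect of over 50% in size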
Starred values were filed as active, the others as inactive; i = inactive; ? = inconclusive; · = no result given. Most compounds without a hit are left out; they make up all but 10% or so of the library. The call rests on the fitted dose curve; in most records, active means well fitted curve in the direction sought with a large enough effect; inconclusive means small, poorly fitted or top-dose-only effect, or another doubt; inactive means no such curve, though single readings can be large; an effect the other way counts as inactive or inconclusive. Potency means the concentration at half of the fitted maximal effect.

SMILES	KB-V1 MDR tox	SW480 rerep	RORgamma inh	KB-3-1 cytotox	MCF10A rereplic	Gal4-VP16 FLuc
O=C(NCCc1ccccc1)C(=O)c1c(-c2ccccc2)cc2ccccn12	21µM*	-8%	21%	i	-3%	5%
COc1ccc(C(=O)C(/C=N/O)=N/Nc2ccc(F)cc2)cc1	i	-4%	?	i	-10%	?
C/C(=N/NC(=O)c1ccc(C)s1)c1cccc(NC(=O)COc2ccc(Cl)cc2Cl)c1	i	?	5%	i	9.2µM*	-11%
COc1ccc(C(=O)c2ccc(Cl)c([N+](=O)[O-])c2)cc1	?	0.82µM*	?	1.2µM*	3.7µM*	-7%
CC/C=C\C[C@H](O)/C=C/C=C\C/C=C\C/C=C\CCCC(=O)O	·	·	21%	·	·	-12%
COc1ccc(/C=C/C(=O)NC(=S)NNC(=O)c2cc(OC)c(OC)c(OC)c2)cc1	?	-3%	-43%	i	3%	-15%
NCCCC[C@H](NC(=O)[C@@H]1CCCN1C(=O)[C@H](CO)NC(=O)[C@H](CC(=O)O)NC(=O)CNC(=O)[C@H](CCCN=C(N)N)NC(=O)CN)C(=O)O	·	·	-2%	·	·	-7%
COc1ccc(/C=C2/NC(=O)N(Cc3ccccc3F)C2=O)cc1OC	i	-4%	-17%	i	-2%	-11%
Cc1cc(C(=O)N/N=C/c2ccc(N(C)C)cc2)c2ccccc2n1	?	18µM*	16µM*	9.2µM*	7.1µM*	-7%
COC(=O)c1ccccc1NC(=O)Cn1c(-c2nonc2N)nc2ccccc21	?	0.32µM*	-7%	0.63µM*	0.16µM*	-15%
C=CCNC(=S)NC(=O)c1ccc(C)c(Br)c1	i	-4%	?	i	-3%	?
CN(C)c1ccc(-c2csc(C(O)c3cccc(Cl)c3)n2)cc1 (stereo unspecified)	i	·	·	i	·	·
CC1CCN(c2nc(-c3cccnc3)nc3scc(-c4ccccc4)c23)CC1	i	3%	46%	i	?	?
COC(=O)c1ccc(-c2ccc([C@H]3[C@H]4C=CC[C@@H](C)[C@@H]4C(=O)N3Cc3ccccc3)c(F)c2)cc1	i	?	18%	i	?	-4%
COc1cc(C(O)P(=O)(OC2CCCCC2)c2ccc(N(C)C)cc2)cc(OC)c1OC (stereo unspecified)	i	13%	4%	i	1%	4%
Clc1nc(NCc2ccco2)c2[nH]cnc2n1	i	·	·	i	·	·
Cc1nc2ccccc2n1Cc1ccccc1Br	i	1%	?	i	-8%	13µM*
O=C(CC1S/C(=N/N=C/c2ccco2)NC1=O)Nc1cccc(Cl)c1Cl (stereo unspecified)	i	0%	20µM*	i	0%	?
CN(c1nccc(=O)[nH]1)C1CCN(c2nc3ccccc3n2Cc2ccc(F)cc2)CC1	·	?	33%	·	?	5%
Cn1c(=O)c2c(nc(CCC3CCCC3)n2C)n(C)c1=O	i	-3%	·	i	5%	·
CCc1c(C#N)c(SCc2c(C)noc2C)nc2c1C(=O)CC(C)(C)C2	?	-5%	?	i	9.2µM*	?
CC1(C(=O)Nc2cccc(NS(C)(=O)=O)c2)Cc2c(-c3ccc(C(N)=O)cc3)ccnc2O1 (stereo unspecified)	i	·	·	i	·	·
Cc1cc(=O)[nH]c(SCc2cccc(Br)c2)n1	?	-2%	6%	i	15%	-2%
O=C(NNC(=S)NC1CCCCC1)c1ccccc1O	i	?	14µM*	?	22%	-12%
S=C(c1ccc2c(c1)OCO2)N1CCN(c2cccc(Cl)c2)CC1	?	5.2µM*	·	4.1µM*	1.5µM*	·
SMILES	KB-V1 MDR tox	SW480 rerep	RORgamma inh	KB-3-1 cytotox	MCF10A rereplic	Gal4-VP16 FLuc
Cc1cccc(C(=O)NC(=S)NCc2ccccc2)c1	i	-7%	·	i	14%	·
O=C(Nn1c(SCc2ccc(F)cc2)nc2ccsc2c1=O)c1ccccc1	4.1µM*	-3%	12%	i	?	-8%
COc1ccc(CCNC(=S)N2CCC(Cc3ccccc3)CC2)cc1OC	15µM*	-2%	?	?	?	?
O=C1c2cccc3cc([N+](=O)[O-])cc(c23)C(=O)N1/N=C/c1ccc(O)cc1O	i	13µM*	-24%	i	18%	?
O=[N+]([O-])c1ccc(O)c(/C=N/NC(=S)Nc2ccc(Cl)cc2Cl)c1	i	?	2.5µM*	?	23%	2.5µM*
O=C(Nc1ccccc1)c1cccc(S(=O)(=O)NCc2ccco2)c1	23µM*	-3%	41%	?	5%	-8%
CCOc1ccc(NC2=CC(=O)C(=O)c3ccccc32)cc1	4.1µM*	13µM*	·	6.5µM*	?	·
Cc1nc(C(=O)NNC(=O)c2c(-c3c(Cl)cccc3Cl)noc2C)cs1	i	25%	2.8µM*	?	11%	8.9µM*
O=C(Cn1cc(C(F)(F)F)ccc1=O)N/N=C/c1ccccc1O	i	5.8µM*	2µM*	i	0%	10µM*
COc1ccc(NS(=O)(=O)c2cc(NC(=O)COc3ccc(OC)cc3)ccc2N2CCOCC2)cc1	2.3µM*	-4%	·	i	-2%	·
O=C(/C=C/c1ccccc1)NC(=S)NNC(=O)Cc1cccs1	?	?	2.5µM*	?	?	5µM*
c1ccc(C[n+]2c(-c3ccccc3)csc2Nc2ccccc2)cc1	16µM*	-6%	28%	21µM*	2%	4%
CCCn1c2ccc(C)cc2c2n[nH]c(=S)nc21	i	15µM*	1.8µM*	i	2%	3.5µM*
O=C(C1CCN(S(=O)(=O)Cc2ccccc2)CC1)N1CCN(c2cccc(C(F)(F)F)c2)CC1	i	·	·	i	·	·
Cc1ccc(NC(=O)CSc2nnc(-c3cccs3)n2Cc2ccco2)cc1	i	3%	26%	i	-3%	1%
O=C(CSC1=Nc2ccccc2C2=NC(Cc3ccccc3)C(=O)N12)Nc1ccccc1C(F)(F)F (stereo unspecified)	i	·	·	i	·	·
CC1CC1C(=O)Nc1nc(-c2ccccc2)cs1 (stereo unspecified)	i	0%	23%	i	7%	0%
CCCCC1S/C(=N/N=C/c2ccco2)NC1=O (stereo unspecified)	i	5%	0.45µM*	i	3%	2µM*

Compound activity: PubChem, National Center for Advancing Translational Sciences (NCATS)
